# Test results published in the supplement of paper PMC12282887.
# ± gives the standard deviation of the averaged measurements.
# Experiments:
# Assay in all cases: promoter activity interaction Z-score (Lux/OD deviation from empty-vector control); higher = stronger promoter induction by the compound
# [1] = system: E. coli BW25113 acrABp lux reporter
# Method in brief: (§1)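 Wild-type E. coli BW25113 and three single-gene deletion strains, each carrying a low-copy luxCDABE promoter reporter, were grown at 37°C in 40 µl LB Lennox per well of a 384-well plate. Every compound was applied at four 1:2 dilutions in biological duplicates, and OD600 and luminescence were read every 30 min for 12 h. Integration covered 0–8 h for wild type and 1–9 h for deletion strains, and wells under 10% of the median growth value were removed. Scores are Z-transformed residuals of growth-normalised luminescence fitted against a control.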
# [2] = system: E. coli BW25113 micFp lux reporter
# Method in brief: as §1
# [3] = system: E. coli BW25113 ompFp lux reporter
# Method in brief: as §1
# [4] = system: E. coli BW25113 robp lux reporter
# Method in brief: as §1
# [5] = system: E. coli BW25113 soxSp lux reporter
# Method in brief: as §1
# [6] = system: E. coli BW25113 tolCp lux reporter
# Method in brief: as §1
# [7] = 0.12 µg/ml, genetic background: wild type
# [8] = 0.12 µg/ml, genetic background: ΔmarA
# [9] = 0.12 µg/ml, genetic background: Δrob
# [10] = 0.12 µg/ml, genetic background: ΔsoxS
# [11] = 0.24 µg/ml, genetic background: wild type
# [12] = 0.24 µg/ml, genetic background: ΔmarA
# [13] = 0.24 µg/ml, genetic background: Δrob
# [14] = 0.24 µg/ml, genetic background: ΔsoxS
# [15] = 0.48 µg/ml, genetic background: wild type
# [16] = 0.48 µg/ml, genetic background: ΔmarA
# [17] = 0.48 µg/ml, genetic background: Δrob
# [18] = 0.48 µg/ml, genetic background: ΔsoxS
# [19] = 1 µg/ml, genetic background: wild type
# [20] = 1 µg/ml, genetic background: ΔmarA
# [21] = 1 µg/ml, genetic background: ΔsoxS
smiles,measurement,setting,value
O=C(N[C@H](CO)[C@H](O)c1ccc([N+](=O)[O-])cc1)C(Cl)Cl [Chloramphenicol],promoter activity interaction Z-score,[1]; [7],0.22 ± 0.098
same,promoter activity interaction Z-score,[1]; [8],-0.0897 ± 1
same,promoter activity interaction Z-score,[1]; [9],0.368 ± 0.066
same,promoter activity interaction Z-score,[1]; [10],0.272 ± 0.11
same,promoter activity interaction Z-score,[1]; [11],0.636 ± 0.41
same,promoter activity interaction Z-score,[1]; [12],-0.23 ± 0.65
same,promoter activity interaction Z-score,[1]; [13],0.312 ± 0.071
same,promoter activity interaction Z-score,[1]; [14],0.433 ± 0.24
same,promoter activity interaction Z-score,[1]; [15],1.1 ± 0.056
same,promoter activity interaction Z-score,[1]; [16],-0.541 ± 0.59
same,promoter activity interaction Z-score,[1]; [17],0.7917 ± 0.0062
same,promoter activity interaction Z-score,[1]; [18],1.11 ± 0.52
same,promoter activity interaction Z-score,[1]; [19],1.46 ± 0.021
same,promoter activity interaction Z-score,[1]; [20],-1.09 ± 0.82
same,promoter activity interaction Z-score,[1]; [21],0.0905
same,promoter activity interaction Z-score,[2]; [7],-0.122 ± 0.054
same,promoter activity interaction Z-score,[2]; [8],-0.0498 ± 0.071
same,promoter activity interaction Z-score,[2]; [9],-0.238 ± 0.013
same,promoter activity interaction Z-score,[2]; [10],0.0558 ± 0.064
same,promoter activity interaction Z-score,[2]; [11],0.0837 ± 0.14
same,promoter activity interaction Z-score,[2]; [12],-0.057 ± 0.033
same,promoter activity interaction Z-score,[2]; [13],-0.128 ± 0.036
same,promoter activity interaction Z-score,[2]; [14],-0.0814 ± 0.0056
same,promoter activity interaction Z-score,[2]; [15],-0.548 ± 0.11
same,promoter activity interaction Z-score,[2]; [16],-0.166 ± 0.013
same,promoter activity interaction Z-score,[2]; [17],0.103 ± 0.18
same,promoter activity interaction Z-score,[2]; [18],0.183 ± 0.15
same,promoter activity interaction Z-score,[2]; [19],-1.17 ± 0.016
same,promoter activity interaction Z-score,[2]; [20],-0.119 ± 0.29
same,promoter activity interaction Z-score,[2]; [21],-0.534
same,promoter activity interaction Z-score,[3]; [7],0.809 ± 0.57
same,promoter activity interaction Z-score,[3]; [8],0.473 ± 0.32
same,promoter activity interaction Z-score,[3]; [9],0.576 ± 0.47
same,promoter activity interaction Z-score,[3]; [10],1.1 ± 0.088
same,promoter activity interaction Z-score,[3]; [11],1.81 ± 0.86
same,promoter activity interaction Z-score,[3]; [12],1.78 ± 0.49
same,promoter activity interaction Z-score,[3]; [13],1.2 ± 0.46
same,promoter activity interaction Z-score,[3]; [14],1.55 ± 0.91
same,promoter activity interaction Z-score,[3]; [15],0.1844 ± 0.0012
same,promoter activity interaction Z-score,[3]; [16],1.34 ± 0.83
same,promoter activity interaction Z-score,[3]; [17],0.797 ± 0.094
same,promoter activity interaction Z-score,[3]; [18],1.6 ± 0.38
same,promoter activity interaction Z-score,[3]; [19],-1.42 ± 0.36
same,promoter activity interaction Z-score,[3]; [20],-1.37 ± 0.11
same,promoter activity interaction Z-score,[3]; [21],-0.525
same,promoter activity interaction Z-score,[4]; [7],-0.00573 ± 0.3
same,promoter activity interaction Z-score,[4]; [8],-0.626 ± 0.41
same,promoter activity interaction Z-score,[4]; [9],-0.328 ± 0.36
same,promoter activity interaction Z-score,[4]; [10],0.732 ± 0.14
same,promoter activity interaction Z-score,[4]; [11],-0.692 ± 0.34
same,promoter activity interaction Z-score,[4]; [12],-0.0133 ± 0.15
same,promoter activity interaction Z-score,[4]; [13],-0.61 ± 0.2
same,promoter activity interaction Z-score,[4]; [14],-0.218 ± 0.31
same,promoter activity interaction Z-score,[4]; [15],-1.41 ± 0.4
same,promoter activity interaction Z-score,[4]; [16],-0.957 ± 0.41
same,promoter activity interaction Z-score,[4]; [17],-1.44 ± 0.12
same,promoter activity interaction Z-score,[4]; [18],-1.17 ± 0.88
same,promoter activity interaction Z-score,[4]; [19],-2.19 ± 0.21
same,promoter activity interaction Z-score,[4]; [20],-1.15 ± 0.94
same,promoter activity interaction Z-score,[5]; [7],-0.0492 ± 0.039
same,promoter activity interaction Z-score,[5]; [8],0.159 ± 0.13
same,promoter activity interaction Z-score,[5]; [9],0.217 ± 0.045
same,promoter activity interaction Z-score,[5]; [10],0.238 ± 0.14
same,promoter activity interaction Z-score,[5]; [11],0.299 ± 0.018
same,promoter activity interaction Z-score,[5]; [12],0.529 ± 0.11
same,promoter activity interaction Z-score,[5]; [13],0.189 ± 0.096
same,promoter activity interaction Z-score,[5]; [14],0.422 ± 0.29
same,promoter activity interaction Z-score,[5]; [15],0.645 ± 0.3
same,promoter activity interaction Z-score,[5]; [16],0.914 ± 0.026
same,promoter activity interaction Z-score,[5]; [17],0.721 ± 0.017
same,promoter activity interaction Z-score,[5]; [18],1.45 ± 1.5
same,promoter activity interaction Z-score,[5]; [19],1.67 ± 0.091
same,promoter activity interaction Z-score,[5]; [20],2.38 ± 0.034
same,promoter activity interaction Z-score,[5]; [21],1.71 ± 1.7
same,promoter activity interaction Z-score,[6]; [7],0.142 ± 1.1
same,promoter activity interaction Z-score,[6]; [8],-0.0323 ± 0.44
same,promoter activity interaction Z-score,[6]; [9],0.149 ± 0.77
same,promoter activity interaction Z-score,[6]; [10],-0.831 ± 0.55
same,promoter activity interaction Z-score,[6]; [11],0.339 ± 0.15
same,promoter activity interaction Z-score,[6]; [12],0.367 ± 0.84
same,promoter activity interaction Z-score,[6]; [13],-0.202 ± 1.4
same,promoter activity interaction Z-score,[6]; [14],0.0632 ± 1
same,promoter activity interaction Z-score,[6]; [15],0.356 ± 1.2
same,promoter activity interaction Z-score,[6]; [16],0.168 ± 0.82
same,promoter activity interaction Z-score,[6]; [17],-0.0545 ± 0.19
same,promoter activity interaction Z-score,[6]; [18],2.03 ± 0.53
same,promoter activity interaction Z-score,[6]; [19],-0.0529 ± 0.35
same,promoter activity interaction Z-score,[6]; [20],-0.256 ± 0.82
same,promoter activity interaction Z-score,[6]; [21],1.66 ± 0.93
